16 compounds from ChEMBL document CHEMBL1961873, “Compounds: GSK PKIS; Assays: Nanosyn kinase panel” (2012) can be followed below.

For test [1], the target named is CDK3/Cyclin E (Homo sapiens) (UniProt P24864+Q00526). Conditions: at 1 µM.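 Further: each figure is a mean percent inhibition of the CDK3/cyclin E complex.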
Test [2] has as its target Cyclin-dependent kinase 4 (Homo sapiens) (UniProt P11802). Conditions: at 0.1 µM.
Test [3] shares this target. The following applies: at 1 µM.
The target of test [4] is Cyclin-dependent kinase 5 (Homo sapiens) (UniProt Q00535). Conditions: at 0.1 µM.
Sequence of Cyclin-dependent kinase 5 (Homo sapiens) (Q00535 whole entry, looked up): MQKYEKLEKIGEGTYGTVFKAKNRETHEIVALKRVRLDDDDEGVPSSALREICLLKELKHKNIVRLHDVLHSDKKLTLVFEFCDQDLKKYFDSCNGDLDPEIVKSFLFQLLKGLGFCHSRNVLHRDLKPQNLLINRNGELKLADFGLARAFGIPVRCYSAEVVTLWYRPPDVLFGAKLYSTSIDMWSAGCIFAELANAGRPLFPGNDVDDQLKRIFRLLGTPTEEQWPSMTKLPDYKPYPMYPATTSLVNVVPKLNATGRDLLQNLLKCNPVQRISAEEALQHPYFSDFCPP
Test [5] has the same target. The following applies: at 1 µM.
The target of test [6] is Cyclin-dependent kinase 6 (Homo sapiens) (UniProt Q00534). Conditions: at 0.1 µM.
Sequence of Cyclin-dependent kinase 6 (Homo sapiens) (Q00534 whole entry): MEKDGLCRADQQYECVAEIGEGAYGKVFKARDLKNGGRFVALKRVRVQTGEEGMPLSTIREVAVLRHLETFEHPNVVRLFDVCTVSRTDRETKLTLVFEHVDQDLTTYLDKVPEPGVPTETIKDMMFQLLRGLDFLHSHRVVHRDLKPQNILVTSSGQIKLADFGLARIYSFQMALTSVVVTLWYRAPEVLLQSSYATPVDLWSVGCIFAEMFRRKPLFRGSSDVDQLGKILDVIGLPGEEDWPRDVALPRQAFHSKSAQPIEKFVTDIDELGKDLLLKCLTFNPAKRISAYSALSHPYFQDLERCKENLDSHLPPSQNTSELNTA
The target is the same in test [7]. Conditions: at 1 µM.
In test [8] the target is Dual specificity protein kinase CLK2 (Homo sapiens) (UniProt P49760). Conditions: at 0.1 µM.
Sequence of Dual specificity protein kinase CLK2 (Homo sapiens) (P49760 whole entry, looked up): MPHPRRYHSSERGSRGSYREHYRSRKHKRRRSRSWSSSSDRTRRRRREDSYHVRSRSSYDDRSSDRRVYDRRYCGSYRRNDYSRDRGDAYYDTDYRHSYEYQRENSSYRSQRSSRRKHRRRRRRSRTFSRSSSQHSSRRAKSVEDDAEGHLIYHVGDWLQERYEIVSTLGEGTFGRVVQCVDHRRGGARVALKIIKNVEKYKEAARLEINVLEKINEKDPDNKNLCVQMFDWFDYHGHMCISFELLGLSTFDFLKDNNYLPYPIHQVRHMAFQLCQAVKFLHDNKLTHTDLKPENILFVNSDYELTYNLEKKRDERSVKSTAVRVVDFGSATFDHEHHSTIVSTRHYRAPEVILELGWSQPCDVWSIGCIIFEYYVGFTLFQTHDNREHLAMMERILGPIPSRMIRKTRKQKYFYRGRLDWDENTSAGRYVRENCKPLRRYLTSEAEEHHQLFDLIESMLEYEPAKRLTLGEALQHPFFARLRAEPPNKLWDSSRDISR
Test [9] shares this target. The following applies: at 1 µM.
For test [10], the target named is Dual specificity protein kinase CLK3 (Homo sapiens) (UniProt P49761). The following applies: at 0.1 µM.
Sequence of Dual specificity protein kinase CLK3 (Homo sapiens) (P49761 whole entry, looked up): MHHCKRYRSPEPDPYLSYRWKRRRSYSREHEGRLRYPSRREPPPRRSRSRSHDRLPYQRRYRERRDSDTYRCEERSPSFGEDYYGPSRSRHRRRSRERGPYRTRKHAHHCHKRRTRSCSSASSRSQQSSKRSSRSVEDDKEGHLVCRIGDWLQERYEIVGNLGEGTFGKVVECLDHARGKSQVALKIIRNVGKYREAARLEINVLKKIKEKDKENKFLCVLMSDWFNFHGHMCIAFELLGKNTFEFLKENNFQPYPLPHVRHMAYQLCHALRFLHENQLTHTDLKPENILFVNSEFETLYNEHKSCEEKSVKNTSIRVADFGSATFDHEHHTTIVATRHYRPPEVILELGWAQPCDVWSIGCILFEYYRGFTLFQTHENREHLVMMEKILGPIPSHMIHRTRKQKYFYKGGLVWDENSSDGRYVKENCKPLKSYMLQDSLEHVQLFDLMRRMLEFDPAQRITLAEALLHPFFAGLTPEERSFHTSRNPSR

Sequence of CDK3/Cyclin E (Homo sapiens) (P24864 whole entry, looked up): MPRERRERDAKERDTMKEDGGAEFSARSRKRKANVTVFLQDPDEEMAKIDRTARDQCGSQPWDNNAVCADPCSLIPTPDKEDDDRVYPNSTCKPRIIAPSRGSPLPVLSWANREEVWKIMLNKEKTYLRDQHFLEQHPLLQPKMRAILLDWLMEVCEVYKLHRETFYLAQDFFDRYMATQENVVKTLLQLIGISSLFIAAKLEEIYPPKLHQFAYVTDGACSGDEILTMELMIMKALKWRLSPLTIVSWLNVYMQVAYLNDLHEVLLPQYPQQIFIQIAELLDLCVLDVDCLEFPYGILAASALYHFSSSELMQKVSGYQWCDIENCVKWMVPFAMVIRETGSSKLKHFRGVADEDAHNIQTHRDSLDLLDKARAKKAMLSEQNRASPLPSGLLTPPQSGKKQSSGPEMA
Sequence of CDK3/Cyclin E (Homo sapiens) (Q00526 whole entry, looked up): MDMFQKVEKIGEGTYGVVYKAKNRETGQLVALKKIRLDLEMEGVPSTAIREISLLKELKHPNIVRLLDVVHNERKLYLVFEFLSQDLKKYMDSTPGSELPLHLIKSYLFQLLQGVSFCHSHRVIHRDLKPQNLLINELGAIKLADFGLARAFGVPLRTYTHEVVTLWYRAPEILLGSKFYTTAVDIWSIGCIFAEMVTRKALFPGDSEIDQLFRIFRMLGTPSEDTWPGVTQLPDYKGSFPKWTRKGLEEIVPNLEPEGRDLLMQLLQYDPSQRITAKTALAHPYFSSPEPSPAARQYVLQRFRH
Sequence of Cyclin-dependent kinase 4 (Homo sapiens) (P11802 whole entry): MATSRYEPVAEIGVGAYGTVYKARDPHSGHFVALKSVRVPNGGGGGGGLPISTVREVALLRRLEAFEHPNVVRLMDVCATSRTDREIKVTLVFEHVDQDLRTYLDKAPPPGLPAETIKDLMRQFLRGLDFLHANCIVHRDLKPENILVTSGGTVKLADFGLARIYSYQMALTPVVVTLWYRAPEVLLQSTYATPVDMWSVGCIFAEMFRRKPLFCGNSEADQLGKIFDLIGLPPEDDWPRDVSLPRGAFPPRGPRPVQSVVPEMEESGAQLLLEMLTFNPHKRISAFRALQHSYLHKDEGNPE

One may read the inhibition as the change of the read-out against control, counted positive when it falls. Regarding `CC1=C(C(=O)Nc2ccc3[nH]ncc3c2)C(c2ccc(F)cc2)NC(=O)N1` (centres undefined), the inhibition was -0.84% in test [1]; 1.79% in test [2]; 4.05% in test [3]; 0.41% in test [4]; 3.23% in [5]; -2.46% in [6]. Moreover, the inhibition is 4.38% in test [7], -0.24% in test [8], 0.68% in [9] and 3.34% in test [10].

Turning to `CC(C)=Cc1cccc2c1/C(=N/Nc1ccc(S(N)(=O)=O)cc1)C(=O)N2`, the inhibition in test [1] was found to be 99.1%; in test [2], 34.3%; in test [3], 68.9%; in test [4], 39.7%; in test [5], 73.3%; in test [6] it was 63.6%. The inhibition in [7] was 91.4%; in test [8], 1.69%; in [9], 7.38%; in [10], -6.71%.

On to `COc1ccc(-c2ccncc2)cc1C(N)=O`, for which the inhibition in [1] was -1.43%; in test [2], 3.41%; in test [3], 3.66%; in [4], 0.56%; in test [5], 1.7%; in test [6], -5.08%. Also, the inhibition is 0.48% in test [7], 0.6% in test [8], 2.96% in test [9] and 2.01% in test [10].

`COc1cc(C=NNc2ncnc3c2cnn3-c2ccccc2)ccc1O`: the inhibition came out at 12.7% in test [1]; 3.09% in [2]; 18.6% in [3]; 4% in test [4]; 24.5% in test [5]; 4.2% in [6]. Further, the inhibition in test [7] came out at 21.7%; in test [8], 3.39%; in test [9], 9.02%.

Turning to `O=C1NC(=O)C(c2cccc(Cl)c2)=C1Nc1ccc(O)c(Cl)c1`, the inhibition in test [1] was 6.94%; in test [2] it was 2.23%; in [3], 13.9%; in test [4] it was 1.36%; in test [5] it was 7.25%; in test [6] it was -3.15%. Further, the inhibition is 12.6% in [7], 4.59% in test [8], 26.1% in [9] and -0.5% in [10].

Turning to `O=C1Nc2ccc(C(=O)c3ccco3)cc2C1=Cc1cc(Cl)c(O)c(Cl)c1`, the inhibition in test [1] was -0.28%; in test [2], 3.32%; in test [3], 7.07%; in test [4], 1.97%; in [5], 6.39%; in [6], 3.35%. The inhibition is 7.37% in test [7], 64.6% in test [8], 95.7% in test [9] and 22.3% in test [10].

For `COC(=O)Nc1nc2cc(Oc3ccc(NC(=O)Nc4cccc(C(=O)O)c4)cc3)ccc2[nH]1`, the inhibition is -0.13% in test [1]; -1.05% in test [2]; 2.01% in [3]; -1.87% in [4]; -0.58% in test [5]; 4.45% in test [6]. For the same compound, the inhibition was 2.67% in [7], 2.17% in test [8], 0.77% in test [9] and -3.22% in test [10].

As for `NS(=O)(=O)c1cccc(-c2ccc3c(NC(=O)C4CC4)n[nH]c3c2)c1`, the inhibition was 1.71% in test [1]; -1.17% in [2]; 1.45% in test [3]; 0.87% in test [4]; 1.78% in test [5]; -1.94% in test [6]. The inhibition in test [7] was 6.01%; in [8] it was -0.55%; in test [9], -0.78%; in [10], 0.83%.

In the case of `O=C(Nc1n[nH]c2nc(-c3ccco3)c(Br)cc12)C1CC1`, the inhibition in [1] is 2.69%; in test [2] it was 2.78%; in test [3] it was 8.19%; in test [4], 0.87%; in test [5], 3.63%; in test [6], -1.81%. The inhibition in test [7] is 12.9%; in [8] it was 1.95%; in test [9], 2.79%; in test [10], 0.97%.

Turning to `CCn1c(-c2nonc2N)nc2cnc(Oc3cccc(NC(=O)c4ccc(OCCN5CCOCC5)cc4)c3)cc21`, the inhibition in [1] was -2.11%; in [2], 3.32%; in test [3] it was 2.38%; in [4] it was -0.26%; in [5] it was 0.42%; in [6], -1.58%. The inhibition is -0.79% in test [7], -0.98% in [8], -0.12% in [9] and 0.57% in test [10].

Turning to `Cc1nnc(-c2ccc(C)c(-c3ccc(C(=O)Nc4cccc(C#N)c4)cc3)c2)o1`, the inhibition in test [1] is -0.82%; in [2], 0.95%; in [3], 0.68%; in test [4] it was 0.65%; in [5] it was 1.71%; in test [6], 1.26%. Moreover, the inhibition is 3.14% in [7], 1.15% in test [8], -0.94% in test [9] and 0.91% in [10].

Regarding `CS(=O)(=O)Nc1ccc(N/C=C2\C(=O)Nc3ccccc32)cc1`, the inhibition in test [1] is 17.4%; in [2], 1.6%; in [3] it was 15%; in [4], 6.34%; in test [5], 39.8%; in test [6] it was 12.9%. Moreover, the inhibition in [7] is 59.4%; in test [8], -0.68%; in test [9], 3.62%; in test [10], 0.94%.

As for `COc1cc2ncn(-c3cc(OCc4ccccc4Cl)c(C(N)=O)s3)c2cc1OC`, the inhibition in [1] is -0.63%; in test [2] it was 2.27%; in test [3], 5.4%; in test [4], 1.51%; in [5], 4.46%; in test [6], -4.1%. Moreover, the inhibition is 0.43% in [7], 1.87% in test [8], 3.23% in test [9] and 1.33% in [10].

With `COc1cc2c(cc1Nc1nc(N3CCc4ccccc43)c3cc[nH]c3n1)N(C(=O)CN(C)C)CC2`, the inhibition was determined as 1.66% in test [1]; 2.1% in test [2]; 3.3% in test [3]; 0.44% in test [4]; 0.4% in [5]; 0.95% in test [6]. Also, the inhibition was found to be 1.09% in test [7], 7.85% in [8], 44.4% in [9] and 0.14% in test [10].

Take `CCn1c(-c2nonc2N)nc2cncc(C(=O)N3CCNCC3)c21`: the inhibition in test [1] is 0.54%; in test [2], 2.78%; in test [3], 3.57%; in [4] it was 0.79%; in [5] it was 1.06%; in [6], -0.98%. The inhibition in test [7] came to 3.06%; in [8], 2.04%; in [9], 5.8%; in test [10] it was 2.42%.

`Nc1ncnc2occ(-c3ccc(NC(=O)Nc4cccc(C(F)(F)F)c4)cc3)c12`: the inhibition is 16.6% in test [1]; 3.45% in test [2]; 6.6% in test [3]; 0.37% in test [4]; 4.7% in test [5]; 1.3% in test [6]. Further, the inhibition in test [7] was 2.21%; in test [8] it was 0.14%; in test [9], 2.59%; in test [10], 1.01%.
